# Assay results taken from paper PMC7862700, “An all-to-all approach to the identification of sequence-specific readers for epigenetic DNA modifications on cytosine”.
# What was measured:
# Assay in all cases: DAPPL (digital affinity profiling via proximity ligation, sequencing); 10 mM Tris-HCl pH 7.5, 50 mM NaCl, 1 mM DTT, 4% glycerol, room temperature, 30 min; GST-TFs on glutathione beads, 16-mer random dsDNA library, 0.1% formaldehyde crosslink after washing; high values mean tight binding
# FLI1 = target: T1, FLI1 (Homo sapiens, UniProt Q01543 1-452); conditions: protein: recombinant; tags: N-terminal GST; dsDNA, one strand shown
# T1 sequence: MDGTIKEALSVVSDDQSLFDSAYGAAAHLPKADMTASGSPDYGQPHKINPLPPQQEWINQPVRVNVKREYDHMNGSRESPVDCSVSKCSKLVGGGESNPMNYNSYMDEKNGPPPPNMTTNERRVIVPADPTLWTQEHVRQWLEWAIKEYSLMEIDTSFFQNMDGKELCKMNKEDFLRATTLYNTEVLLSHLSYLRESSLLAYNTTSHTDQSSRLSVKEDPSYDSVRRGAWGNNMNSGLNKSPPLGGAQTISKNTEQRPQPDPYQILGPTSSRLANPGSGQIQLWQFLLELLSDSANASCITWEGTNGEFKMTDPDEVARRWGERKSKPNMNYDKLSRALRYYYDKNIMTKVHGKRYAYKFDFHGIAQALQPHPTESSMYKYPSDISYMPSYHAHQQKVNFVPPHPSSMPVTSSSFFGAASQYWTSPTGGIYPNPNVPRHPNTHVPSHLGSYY
# Outline: (§1)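 GST fusions of human transcription factors were expressed in yeast and captured with glutathione beads. Once given DNA barcodes and pooled alongside a tag-only sample, they were incubated for 30 min at room temperature with 200 nmole of a random double-stranded 16-mer DNA library in Tris/NaCl/DTT/glycerol buffer, then washed, crosslinked (0.1% formaldehyde), proximity-ligated, PCR-amplified and sequenced on an Illumina NextSeq500. The binding signal of each hexamer is its read frequency for a factor divided by its frequency for the tag-only sample.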
# ELK1 = target: T2, ELK1 (Homo sapiens, UniProt P19419 1-428); conditions: protein: recombinant; tags: N-terminal GST; dsDNA, one strand shown
# T2 sequence: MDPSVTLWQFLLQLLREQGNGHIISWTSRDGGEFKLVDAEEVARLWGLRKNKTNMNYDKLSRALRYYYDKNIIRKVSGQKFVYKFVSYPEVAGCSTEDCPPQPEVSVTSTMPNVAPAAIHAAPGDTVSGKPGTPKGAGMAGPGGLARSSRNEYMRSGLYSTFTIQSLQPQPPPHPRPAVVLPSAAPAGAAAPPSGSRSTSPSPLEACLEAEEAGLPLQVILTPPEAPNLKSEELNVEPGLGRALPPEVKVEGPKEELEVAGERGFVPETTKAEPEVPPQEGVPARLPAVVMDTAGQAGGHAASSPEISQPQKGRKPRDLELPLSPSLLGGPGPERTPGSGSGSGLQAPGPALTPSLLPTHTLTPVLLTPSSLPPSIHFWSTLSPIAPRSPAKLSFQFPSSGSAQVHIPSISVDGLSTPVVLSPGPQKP
# Outline: as §1
# GABPA = target: T3, GABPA (Homo sapiens, UniProt Q06546 1-454); conditions: protein: recombinant; tags: N-terminal GST; dsDNA, one strand shown
# T3 sequence: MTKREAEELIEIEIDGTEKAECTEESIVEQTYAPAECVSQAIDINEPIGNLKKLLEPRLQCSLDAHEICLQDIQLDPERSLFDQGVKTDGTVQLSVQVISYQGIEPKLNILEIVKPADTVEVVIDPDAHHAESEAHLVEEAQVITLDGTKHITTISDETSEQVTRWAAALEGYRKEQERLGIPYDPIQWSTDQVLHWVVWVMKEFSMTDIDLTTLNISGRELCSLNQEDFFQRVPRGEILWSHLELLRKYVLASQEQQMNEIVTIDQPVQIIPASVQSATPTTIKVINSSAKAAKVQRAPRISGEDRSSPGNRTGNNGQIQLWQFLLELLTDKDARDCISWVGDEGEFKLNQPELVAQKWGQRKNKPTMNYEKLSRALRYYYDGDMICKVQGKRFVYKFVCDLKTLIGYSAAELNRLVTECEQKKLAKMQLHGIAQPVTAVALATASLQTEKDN
# Outline: as §1
# ERG = target: T4, ERG (Homo sapiens, UniProt P11308 1-479); conditions: protein: recombinant; tags: N-terminal GST; dsDNA, one strand shown
# T4 sequence: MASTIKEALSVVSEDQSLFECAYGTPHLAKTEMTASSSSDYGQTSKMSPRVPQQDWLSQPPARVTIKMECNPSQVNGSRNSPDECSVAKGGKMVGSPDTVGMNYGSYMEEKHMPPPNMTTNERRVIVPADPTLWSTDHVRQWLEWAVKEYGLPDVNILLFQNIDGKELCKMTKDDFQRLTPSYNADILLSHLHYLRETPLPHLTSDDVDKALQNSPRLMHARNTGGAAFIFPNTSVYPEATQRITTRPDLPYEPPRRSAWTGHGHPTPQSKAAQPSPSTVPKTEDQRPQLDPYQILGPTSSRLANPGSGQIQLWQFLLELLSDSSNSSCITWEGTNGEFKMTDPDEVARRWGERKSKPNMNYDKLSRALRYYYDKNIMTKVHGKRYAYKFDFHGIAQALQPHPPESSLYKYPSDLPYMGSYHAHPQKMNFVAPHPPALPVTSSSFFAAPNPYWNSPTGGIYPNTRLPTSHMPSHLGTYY
# Outline: as §1
# ELF1 = ELF1 (Homo sapiens, UniProt P32519 1-619); conditions: protein: recombinant; tags: N-terminal GST; dsDNA, one strand shown
# Outline: as §1
# EHF = target: T5, EHF (Homo sapiens, UniProt Q9NZC4 1-300); conditions: protein: recombinant; tags: N-terminal GST; dsDNA, one strand shown
# T5 sequence: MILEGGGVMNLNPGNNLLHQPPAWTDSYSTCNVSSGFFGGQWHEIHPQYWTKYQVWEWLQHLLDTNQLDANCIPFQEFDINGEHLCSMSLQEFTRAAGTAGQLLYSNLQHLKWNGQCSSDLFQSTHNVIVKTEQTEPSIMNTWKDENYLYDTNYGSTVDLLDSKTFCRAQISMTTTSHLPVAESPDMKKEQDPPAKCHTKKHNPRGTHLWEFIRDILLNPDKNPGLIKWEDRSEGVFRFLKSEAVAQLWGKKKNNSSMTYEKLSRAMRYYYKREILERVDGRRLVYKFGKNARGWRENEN
# Outline: as §1
# SPI1 = SPI1 (Homo sapiens, UniProt P17947 1-270); conditions: protein: recombinant; tags: N-terminal GST; dsDNA, one strand shown
# Outline: as §1
# SPIB = SPIB (Homo sapiens, UniProt Q01892 1-262); conditions: protein: recombinant; tags: N-terminal GST; dsDNA, one strand shown
# Outline: as §1
# ELK3 = target: T6, ELK3 (Homo sapiens, UniProt P41970 1-407); conditions: protein: recombinant; tags: N-terminal GST; dsDNA, one strand shown
# T6 sequence: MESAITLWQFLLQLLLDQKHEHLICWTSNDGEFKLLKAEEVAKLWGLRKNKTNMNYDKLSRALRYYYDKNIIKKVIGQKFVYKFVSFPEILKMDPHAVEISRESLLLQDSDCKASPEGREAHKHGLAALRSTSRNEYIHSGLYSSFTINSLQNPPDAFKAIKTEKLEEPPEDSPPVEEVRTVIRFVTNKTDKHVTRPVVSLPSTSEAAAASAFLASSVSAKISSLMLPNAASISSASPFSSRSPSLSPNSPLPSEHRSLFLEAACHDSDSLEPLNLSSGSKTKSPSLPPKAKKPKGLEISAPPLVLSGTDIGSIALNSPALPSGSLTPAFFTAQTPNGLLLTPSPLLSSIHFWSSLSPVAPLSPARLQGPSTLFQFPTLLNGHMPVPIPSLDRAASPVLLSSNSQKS
# Outline: as §1
# FEV = target: T7, FEV (Homo sapiens, UniProt Q99581 1-238); conditions: protein: recombinant; tags: N-terminal GST; dsDNA, one strand shown
# T7 sequence: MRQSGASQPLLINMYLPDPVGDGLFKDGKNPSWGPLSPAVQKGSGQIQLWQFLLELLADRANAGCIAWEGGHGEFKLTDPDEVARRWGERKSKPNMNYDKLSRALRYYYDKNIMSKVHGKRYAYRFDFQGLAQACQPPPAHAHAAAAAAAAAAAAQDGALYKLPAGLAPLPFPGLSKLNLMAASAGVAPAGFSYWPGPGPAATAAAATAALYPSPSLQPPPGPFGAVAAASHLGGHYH
# Outline: as §1
# ETV5 = ETV5 (Homo sapiens, UniProt P41161 1-510); conditions: protein: recombinant; tags: N-terminal GST; dsDNA, one strand shown
# Outline: as §1
# HSF1 = HSF1 (Homo sapiens, UniProt Q00613 1-529); conditions: protein: recombinant; tags: N-terminal GST; chain copies: 3; dsDNA, one strand shown
# Outline: as §1
# SPIC = target: T8, SPIC (Homo sapiens, UniProt Q8N5J4 1-248); conditions: protein: recombinant; tags: N-terminal GST; dsDNA, one strand shown
# T8 sequence: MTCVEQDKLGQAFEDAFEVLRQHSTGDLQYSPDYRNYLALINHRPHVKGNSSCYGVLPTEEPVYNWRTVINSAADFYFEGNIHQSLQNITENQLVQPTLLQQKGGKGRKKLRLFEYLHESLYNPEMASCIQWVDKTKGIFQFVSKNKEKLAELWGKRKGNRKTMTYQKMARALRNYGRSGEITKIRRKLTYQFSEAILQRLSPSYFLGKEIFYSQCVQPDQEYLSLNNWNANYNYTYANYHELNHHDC
# Outline: as §1
# ELF4 = ELF4 (Homo sapiens, UniProt Q99607 1-663); conditions: protein: recombinant; tags: N-terminal GST; dsDNA, one strand shown
# Outline: as §1
# ELK4 = target: T9, ELK4 (Homo sapiens, UniProt P28324-2 1-405); conditions: protein: recombinant; tags: N-terminal GST; dsDNA, one strand shown
# T9 sequence: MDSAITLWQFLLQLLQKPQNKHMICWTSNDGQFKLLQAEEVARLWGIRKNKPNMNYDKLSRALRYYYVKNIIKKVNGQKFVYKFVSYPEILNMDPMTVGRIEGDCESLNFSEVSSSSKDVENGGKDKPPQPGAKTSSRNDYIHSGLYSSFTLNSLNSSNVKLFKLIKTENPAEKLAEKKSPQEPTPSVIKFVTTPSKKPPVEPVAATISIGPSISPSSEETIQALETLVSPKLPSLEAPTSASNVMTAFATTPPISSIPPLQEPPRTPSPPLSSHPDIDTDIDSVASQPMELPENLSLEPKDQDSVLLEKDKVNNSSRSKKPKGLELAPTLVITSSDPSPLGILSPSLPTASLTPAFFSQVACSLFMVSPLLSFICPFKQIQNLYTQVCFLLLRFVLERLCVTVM
# Outline: as §1
# ETV2 = target: T10, ETV2 (Homo sapiens, UniProt O00321 1-342); conditions: protein: recombinant; tags: N-terminal GST; dsDNA, one strand shown
# T10 sequence: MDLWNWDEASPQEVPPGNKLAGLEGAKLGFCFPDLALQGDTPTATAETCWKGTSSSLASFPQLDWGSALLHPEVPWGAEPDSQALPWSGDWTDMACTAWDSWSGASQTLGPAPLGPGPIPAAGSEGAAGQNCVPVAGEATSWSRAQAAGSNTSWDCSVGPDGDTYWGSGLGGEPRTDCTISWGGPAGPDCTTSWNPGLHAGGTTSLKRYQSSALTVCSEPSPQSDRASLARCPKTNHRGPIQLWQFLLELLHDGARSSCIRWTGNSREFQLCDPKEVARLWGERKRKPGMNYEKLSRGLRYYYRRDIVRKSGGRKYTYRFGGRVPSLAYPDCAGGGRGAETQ
# Outline: as §1
# ELF3 = target: T11, ELF3 (Homo sapiens, UniProt P78545 1-371); conditions: protein: recombinant; tags: N-terminal GST; dsDNA, one strand shown
# T11 sequence: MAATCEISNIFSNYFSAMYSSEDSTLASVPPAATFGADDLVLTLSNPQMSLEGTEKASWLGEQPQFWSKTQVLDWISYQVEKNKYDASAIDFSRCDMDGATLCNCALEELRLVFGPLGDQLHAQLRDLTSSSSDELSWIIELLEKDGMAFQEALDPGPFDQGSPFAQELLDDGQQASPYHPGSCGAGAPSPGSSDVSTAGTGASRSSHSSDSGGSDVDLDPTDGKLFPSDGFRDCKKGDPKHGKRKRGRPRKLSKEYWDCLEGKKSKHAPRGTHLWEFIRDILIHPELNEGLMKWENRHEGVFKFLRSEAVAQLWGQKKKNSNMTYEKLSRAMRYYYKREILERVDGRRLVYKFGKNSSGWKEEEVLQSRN
# Outline: as §1
# ETV1 = ETV1 (Homo sapiens, UniProt P50549 1-477); conditions: protein: recombinant; tags: N-terminal GST; dsDNA, one strand shown
# Outline: as §1
# Sequence of HSF1 (Q00613 whole entry): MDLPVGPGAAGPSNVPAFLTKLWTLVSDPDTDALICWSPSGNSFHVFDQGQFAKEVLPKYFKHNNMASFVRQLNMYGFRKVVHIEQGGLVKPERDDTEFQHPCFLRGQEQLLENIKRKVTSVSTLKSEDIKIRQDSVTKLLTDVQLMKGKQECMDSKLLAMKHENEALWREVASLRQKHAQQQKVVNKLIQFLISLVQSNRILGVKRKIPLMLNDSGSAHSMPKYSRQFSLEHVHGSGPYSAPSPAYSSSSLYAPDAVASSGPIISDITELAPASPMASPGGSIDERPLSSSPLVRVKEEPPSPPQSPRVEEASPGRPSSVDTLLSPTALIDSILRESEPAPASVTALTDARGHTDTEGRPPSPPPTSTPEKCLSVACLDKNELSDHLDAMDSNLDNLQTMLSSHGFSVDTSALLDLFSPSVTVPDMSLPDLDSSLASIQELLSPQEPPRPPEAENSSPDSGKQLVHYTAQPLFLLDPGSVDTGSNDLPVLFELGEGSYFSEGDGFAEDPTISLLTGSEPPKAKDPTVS
# Sequence of ETV1 (P50549 whole entry): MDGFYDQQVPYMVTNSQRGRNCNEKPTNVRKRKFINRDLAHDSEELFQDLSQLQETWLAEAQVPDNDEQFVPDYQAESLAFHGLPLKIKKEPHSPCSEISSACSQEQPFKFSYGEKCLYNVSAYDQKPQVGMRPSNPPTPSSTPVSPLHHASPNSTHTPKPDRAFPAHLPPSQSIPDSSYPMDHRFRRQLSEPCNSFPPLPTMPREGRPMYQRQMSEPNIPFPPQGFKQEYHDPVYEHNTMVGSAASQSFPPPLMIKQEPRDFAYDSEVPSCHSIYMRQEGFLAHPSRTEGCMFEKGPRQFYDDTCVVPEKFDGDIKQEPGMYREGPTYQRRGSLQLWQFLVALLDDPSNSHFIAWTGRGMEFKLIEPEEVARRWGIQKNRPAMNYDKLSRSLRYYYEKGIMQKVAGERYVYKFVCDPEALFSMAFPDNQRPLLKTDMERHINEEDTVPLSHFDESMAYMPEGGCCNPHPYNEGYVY
# Sequence of SPIB (Q01892 whole entry): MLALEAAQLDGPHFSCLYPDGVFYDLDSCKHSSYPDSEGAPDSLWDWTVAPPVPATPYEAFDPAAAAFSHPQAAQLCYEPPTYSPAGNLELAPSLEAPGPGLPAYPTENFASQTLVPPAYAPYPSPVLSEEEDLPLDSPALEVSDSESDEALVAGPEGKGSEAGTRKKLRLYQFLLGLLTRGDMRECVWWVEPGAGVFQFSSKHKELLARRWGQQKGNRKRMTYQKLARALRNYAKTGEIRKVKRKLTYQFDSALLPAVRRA
# Sequence of ETV5 (P41161 whole entry): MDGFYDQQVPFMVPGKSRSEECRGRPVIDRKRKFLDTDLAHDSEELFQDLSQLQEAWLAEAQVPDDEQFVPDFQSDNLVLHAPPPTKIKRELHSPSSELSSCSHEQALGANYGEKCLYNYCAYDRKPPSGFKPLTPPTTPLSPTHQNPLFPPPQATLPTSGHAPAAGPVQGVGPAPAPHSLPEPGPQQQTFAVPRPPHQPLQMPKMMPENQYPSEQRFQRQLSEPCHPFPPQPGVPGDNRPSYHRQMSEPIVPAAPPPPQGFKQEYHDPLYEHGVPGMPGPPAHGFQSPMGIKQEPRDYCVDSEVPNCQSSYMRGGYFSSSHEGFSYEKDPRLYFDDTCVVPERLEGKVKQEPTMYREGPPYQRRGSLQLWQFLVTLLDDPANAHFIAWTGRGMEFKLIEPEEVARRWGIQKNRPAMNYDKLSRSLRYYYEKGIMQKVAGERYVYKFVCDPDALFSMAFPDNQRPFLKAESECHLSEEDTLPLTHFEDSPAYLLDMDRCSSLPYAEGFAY
# Sequence of ELF1 (P32519 whole entry): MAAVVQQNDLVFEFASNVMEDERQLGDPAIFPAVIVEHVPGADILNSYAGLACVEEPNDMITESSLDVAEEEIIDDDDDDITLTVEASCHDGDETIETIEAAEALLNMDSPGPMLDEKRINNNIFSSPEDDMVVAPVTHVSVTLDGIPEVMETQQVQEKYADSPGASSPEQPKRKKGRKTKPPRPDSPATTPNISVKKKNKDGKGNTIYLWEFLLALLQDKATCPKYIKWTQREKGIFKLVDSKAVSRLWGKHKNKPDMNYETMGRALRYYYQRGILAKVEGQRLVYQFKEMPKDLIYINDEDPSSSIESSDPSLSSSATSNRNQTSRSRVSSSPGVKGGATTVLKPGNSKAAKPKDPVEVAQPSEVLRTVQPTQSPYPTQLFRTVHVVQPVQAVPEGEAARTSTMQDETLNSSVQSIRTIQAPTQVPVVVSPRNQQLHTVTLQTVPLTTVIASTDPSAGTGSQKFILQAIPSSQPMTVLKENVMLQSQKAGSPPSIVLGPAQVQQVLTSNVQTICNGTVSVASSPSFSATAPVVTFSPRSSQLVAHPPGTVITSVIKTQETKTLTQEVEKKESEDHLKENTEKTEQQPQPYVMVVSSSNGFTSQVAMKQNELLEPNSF
# Sequence of ELF4 (Q99607 whole entry): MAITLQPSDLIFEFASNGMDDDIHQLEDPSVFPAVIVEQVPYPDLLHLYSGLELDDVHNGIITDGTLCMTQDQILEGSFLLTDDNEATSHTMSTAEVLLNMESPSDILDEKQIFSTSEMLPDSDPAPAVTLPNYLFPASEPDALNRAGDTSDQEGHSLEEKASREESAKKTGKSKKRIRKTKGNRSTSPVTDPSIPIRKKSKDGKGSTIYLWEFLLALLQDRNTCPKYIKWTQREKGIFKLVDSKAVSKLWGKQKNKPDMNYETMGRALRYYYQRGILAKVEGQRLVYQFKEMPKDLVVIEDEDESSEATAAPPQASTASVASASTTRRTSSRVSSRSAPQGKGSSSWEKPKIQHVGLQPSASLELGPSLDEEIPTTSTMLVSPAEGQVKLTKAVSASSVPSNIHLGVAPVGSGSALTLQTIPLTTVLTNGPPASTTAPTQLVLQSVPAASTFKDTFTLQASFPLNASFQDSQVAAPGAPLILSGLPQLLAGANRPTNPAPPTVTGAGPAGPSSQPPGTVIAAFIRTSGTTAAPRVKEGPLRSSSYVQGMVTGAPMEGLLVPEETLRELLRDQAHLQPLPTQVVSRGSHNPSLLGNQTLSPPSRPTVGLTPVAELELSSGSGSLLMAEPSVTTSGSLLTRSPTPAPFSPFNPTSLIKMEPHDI
sequence,measurement,setting,value
CCGTCC,binding signal,FLI1,"1.37 fold enrichment (6-mer frequency, TF over GST control)"
same,binding signal,ELK1,"1.37 fold enrichment (6-mer frequency, TF over GST control)"
same,binding signal,GABPA,"1.29 fold enrichment (6-mer frequency, TF over GST control)"
same,binding signal,ERG,"1.42 fold enrichment (6-mer frequency, TF over GST control)"
same,binding signal,ELF1,"1.37 fold enrichment (6-mer frequency, TF over GST control)"
same,binding signal,EHF,"1.42 fold enrichment (6-mer frequency, TF over GST control)"
same,binding signal,SPI1,"1.21 fold enrichment (6-mer frequency, TF over GST control)"
same,binding signal,SPIB,"1.25 fold enrichment (6-mer frequency, TF over GST control)"
same,binding signal,ELK3,"1.39 fold enrichment (6-mer frequency, TF over GST control)"
same,binding signal,FEV,"1.38 fold enrichment (6-mer frequency, TF over GST control)"
same,binding signal,ETV5,"1.26 fold enrichment (6-mer frequency, TF over GST control)"
same,binding signal,HSF1,"1.03 fold enrichment (6-mer frequency, TF over GST control)"
same,binding signal,SPIC,"1.39 fold enrichment (6-mer frequency, TF over GST control)"
same,binding signal,ELF4,"1.37 fold enrichment (6-mer frequency, TF over GST control)"
same,binding signal,ELK4,"1.28 fold enrichment (6-mer frequency, TF over GST control)"
same,binding signal,ETV2,"1.8 fold enrichment (6-mer frequency, TF over GST control)"
same,binding signal,ELF3,"1.43 fold enrichment (6-mer frequency, TF over GST control)"
same,binding signal,ETV1,"1.38 fold enrichment (6-mer frequency, TF over GST control)"
